From PubChem BioAssay AID1159580 (chemical genetic matrix, 2015)
The campaign covered roughly 5,500 compounds. About 2,000 (36%) were called active. Roughly 18% stayed inconclusive and do not appear here. No stated cut-off is given here; in the data, active means normalized growth mostly below about 0.91 (no sharp cut-off); inconclusive means no clear call, values can overlap the other calls; inactive means mostly above about 0.92. This is one part of the list.

Experiment: chemical genetic growth profiling, strain panel (AID 1159580);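 further: tested at 20 µM; growth read once vehicle control cultures reached saturation at 30 °C; 1 = growth at the plate median or of vehicle wells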
Settings: S. cerevisiae deletion strains, growth OD

Measured: normalized growth

O=C1C=CC(=O)c2c(O)c(Cl)c(Cl)c(O)c21
active: locus YAL021C, strain ccr4, stronger effect = lower value 0.0743 | locus YAL026C, strain drs2, stronger effect = lower value 0.0712 | locus YAL030W, strain snc1, stronger effect = lower value 0.065 | locus YBL061C, strain skt5, stronger effect = lower value 0.0691 | locus YBR009C, strain hhf1, stronger effect = lower value 0.0757 | locus YBR023C, strain chs3, stronger effect = lower value 0.0713 | locus YBR171W, strain sec66, stronger effect = lower value 0.0854 | locus YBR231C, strain swc5, stronger effect = lower value 0.0695 | locus YBR279W, strain paf1, stronger effect = lower value 0.0653 | locus YCL011C, strain gbp2, stronger effect = lower value 0.0661 | locus YCL016C, strain dcc1, stronger effect = lower value 0.0723 | locus YCL061C, strain MRC1, stronger effect = lower value 0.0708 | locus YCL069W, strain vba3, stronger effect = lower value 0.0675 | locus YCR088W, strain abp1, stronger effect = lower value 0.0687 | locus YDL005C, strain med2, stronger effect = lower value 0.0837 | locus YDL040C, strain nat1, stronger effect = lower value 0.0677 | locus YDR001C, strain nth1, stronger effect = lower value 0.0651 | locus YDR069C, strain doa4, stronger effect = lower value 0.0731 | locus YDR137W, strain rgp1, stronger effect = lower value 0.816 | locus YDR159W, strain sac3, stronger effect = lower value 0.817 | locus YDR195W, strain ref2 0.72 | locus YDR297W, strain sur2, stronger effect = lower value 0.0653 | locus YDR334W, strain swr1, stronger effect = lower value 0.0709 | locus YDR335W, strain msn5, stronger effect = lower value 0.0705 | locus YDR392W, strain spt3, stronger effect = lower value 0.11 | locus YEL003W, strain gim4, stronger effect = lower value 0.0616 | locus YEL037C, strain rad23, stronger effect = lower value 0.0635 | locus YEL061C, strain CIN8 (second series), stronger effect = lower value 0.0685 | locus YER015W, strain faa2, stronger effect = lower value 0.0696 | locus YER016W, strain bim1, stronger effect = lower value 0.0673 | locus YER155C, strain BEM2 (second series), stronger effect = lower value 0.101 | locus YFR010W, strain ubp6, stronger effect = lower value 0.0771 | locus YGL167C, strain pmr1, stronger effect = lower value 0.0844 | locus YGL173C, strain kem1, stronger effect = lower value 0.0767 | locus YGL227W, strain vid30, stronger effect = lower value 0.0694 | locus YGL240W, strain doc1, stronger effect = lower value 0.087 | locus YGL253W, strain hxk2, stronger effect = lower value 0.0606 | locus YHR013C, strain ard1, stronger effect = lower value 0.118 | locus YHR027C, strain rpn1, stronger effect = lower value 0.0722 | locus YHR030C, strain SLT2, stronger effect = lower value 0.114 | locus YHR079C, strain IRE1, stronger effect = lower value 0.132 | locus YHR142W, strain chs7, stronger effect = lower value 0.0821 | locus YJL092W, strain hpr5, stronger effect = lower value 0.066 | locus YJL095W, strain BCK1 (second series), stronger effect = lower value 0.0647 | locus YJL095W, strain BCK1, stronger effect = lower value 0.118 | locus YJL115W, strain asf1, stronger effect = lower value 0.0821 | locus YJL154C, strain vps35, stronger effect = lower value 0.0659 | locus YJL164C, strain tpk1, stronger effect = lower value 0.076 | locus YJL166W, strain qcr8, stronger effect = lower value 0.0693 | locus YJL187C, strain SWE1, stronger effect = lower value 0.0656 | locus YJR066W, strain TOR1, stronger effect = lower value -0.00728 | locus YKL160W, strain elf1, stronger effect = lower value 0.0955 | locus YKR026C, strain gcn3, stronger effect = lower value 0.0721 | locus YKR091W, strain srl3, stronger effect = lower value 0.0686 | locus YLL001W, strain dnm1, stronger effect = lower value 0.0682 | locus YLL026W, stronger effect = lower value 0.065 | locus YLL041C, strain sdh2, stronger effect = lower value 0.0651 | locus YLR027C, strain aat2, stronger effect = lower value 0.0649 | locus YLR113W, strain HOG1, stronger effect = lower value 0.129 | locus YLR221C, strain rsa3, stronger effect = lower value 0.0719 | locus YLR258W, strain gsy2, stronger effect = lower value 0.0692 | locus YLR262C, strain YPT6 (second series), stronger effect = lower value 0.0889 | locus YLR320W, strain mms22, stronger effect = lower value 0.0961 | locus YLR342W, strain FKS1, stronger effect = lower value 0.0745 | locus YLR357W, strain rsc2, stronger effect = lower value 0.136 | locus YLR370C, strain arc18, stronger effect = lower value 0.0692 | locus YLR384C, strain iki3, stronger effect = lower value 0.0665 | locus YMR058W, strain fet3, stronger effect = lower value 0.0663 | locus YMR125W, strain sto1, stronger effect = lower value 0.0829 | locus YMR129W, stronger effect = lower value 0.0652 | locus YMR205C, strain PFK2, stronger effect = lower value 0.0948 | locus YMR231W, strain pep5, stronger effect = lower value 0.0753 | locus YNL071W, strain lat1, stronger effect = lower value 0.0684 | locus YNL183C, strain NPR1, stronger effect = lower value 0.021 | locus YNL209W, strain ssb2, stronger effect = lower value 0.0691 | locus YNL248C, strain rpa49, stronger effect = lower value 0.0871 | locus YNL322C, strain KRE1 (second series), stronger effect = lower value 0.0721 | locus YNR049C, strain mso1, stronger effect = lower value 0.0642 | locus YOR001W, strain rrp6, stronger effect = lower value 0.0755 | locus YOR070C, strain gyp1, stronger effect = lower value 0.0663 | locus YOR080W, strain dia2, stronger effect = lower value 0.104 | locus YOR083W, strain WHI5, stronger effect = lower value 0.0727 | locus YOR106W, strain vam3, stronger effect = lower value 0.0721 | locus YOR231W, strain MKK1, stronger effect = lower value 0.129 | locus YOR265W, strain rbl2, stronger effect = lower value 0.0661 | locus YOR270C, strain vph1, stronger effect = lower value 0.108 | locus YPL051W, strain arl3, stronger effect = lower value 0.0733 | locus YPL078C, strain atp4, stronger effect = lower value 0.852 | locus YPL106C, strain sse1, stronger effect = lower value 0.116 | locus YPL240C, strain hsp82, stronger effect = lower value 0.0634 | locus YPL256C, strain CLN2, stronger effect = lower value 0.147
inactive: locus YER111C, strain swi4, stronger effect = lower value 0.984 | locus YJL129C, strain trk1, stronger effect = lower value 0.965 | locus YML120C, strain ndi1, stronger effect = lower value 0.928 | locus YOR290C, strain snf2, stronger effect = lower value 0.963
